# PubChem BioAssay AID493165 (National Center for Advancing Translational Sciences (NCATS), 2011)
# Values without a mark were called inactive. Calls of active or inactive are those of the source. Calls follow the shape of the dose curve; as a rule, active = well fitted curve in the direction sought with a large enough effect; inactive = no such curve, though single readings can be large or run the other way.
# Assay: Retest of LOPAC molecules that induce DNA re-replication in SW480 adenocarcinoma cells.
# Conditions: Hoechst DNA content imaging, 48 h; series mostly up to 45.1 µM; activity, positive = re-replication: at the top concentration
# Source text: NIH Molecular Libraries Probe Production Network [MLPCN] NIH Chemical Genomics Center [NCGC] MLPCN Grant: Fast Track K99 CA136555 Assay Provider: Melvin DePamphilis, NICHD, NIH Assay Overview Eukaryotic cells normally restrict genome duplication to once per cell division. When this process is aberrant, DNA re-replication occurs when cells reinitiate DNA replication before the first round of replication is complete. DNA re-replication induces the DNA damage response, arrests cell proliferation, and triggers apoptosis. The cell cycle components cyclin A, Cdt-1, Cdc6 and geminin are critical regulators of this process and their misregulation results in DNA re-replication in normal and cancer cells. To identify compounds that induce re-replication in normal cells, an image-based assay was used to measure DNA content of nuclei, as detected by the fluorescent DNA binding dye, Hoechst. Cell nuclei were imaged by a fluorescence scanning plate imager and compounds that induce DNA re-replication were identified by the increase of nuclei with elevated fluorescence intensity.
# Assay Protocol Summary For screening, 250 cells in 5 uL/well were dispensed into black clear 1536-well plates (Aurora) using a solenoid-based dispenser. Following transfer of 23 nL compound or DMSO vehicle by a pin tool, the plates were incubated 48 hr at 37 C and 5% CO2. After addition of 1 uL/well Hoescht stain, the plates were incubated 40 min at 37 C, 5% CO2 and total intensity of fluorescent objects (nuclei) were enumerated by an Acumen Explorer Ex3 (TTP LabTech) fluorescence scanning plate imager (405 nm excitation, 500-530 nm emission). Keywords: NIH Roadmap, MLPCN, MLI, MLSMR, qHTS, NCGC, DNA replication, cancer
Structure (SMILES),Potency,"activity, positive = re-replication [%]"
COc1cc2c(c(OC)c1OC)-c1ccc(OC)c(=O)cc1[C@@H](NC(C)=O)CC2,33.7 nM (active),–
C=C(C)[C@H]1Cc2c(ccc3c2O[C@@H]2COc4cc(OC)c(OC)cc4[C@@H]2C3=O)O1,1070 nM (active),–
CC(C)NP(=O)(NC(C)C)OP(=O)(NC(C)C)NC(C)C,–,1.4
